# Laboratory results published in PubChem BioAssay (NCATS).
# Several values for one entry are separate records, joined by “and”; a condition that tells them apart may be missing. Identical values can stand only once. Results filed as inconclusive are left out. Entries that show only a call come without a potency. A structure can be active in one record and inactive in another. Unmarked numbers belong to inactive results. Activity calls are given as the source filed them. The call rests on the fitted dose curve; in most records, active means well fitted inhibition curve with a large enough effect; inconclusive means small, poorly fitted or top-dose-only effect; inactive means flat fitted curve, though single readings scatter.
# Columns and labels:
# [1] = tested on: CRL-7250; assay: Cytotoxic Profiling of Annotated Libraries Using Quantitative High-Throughput Screening (AID 1296008); settings: Five cell lines viability, CellTiter-Glo ATP luminescence, 48-72 h; max response: stronger effect = lower value
# Method in brief: (§1)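 Compounds were pin-transferred onto cells and incubated 48 or 72 hr at 37 degree Celsius, 95% humidity. CellTiter-Glo was added, plates sat 10 min at room temperature, then ATP-coupled luminescence was imaged as the viability read-out.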
# [2] = tested on: HEK293; assay: as above; settings: Five cell lines viability, CellTiter-Glo ATP luminescence, 48-72 h; max response: stronger effect = lower value
# Method in brief: as §1
# [3] = tested on: HaCat; assay: as above; settings: Five cell lines viability, CellTiter-Glo ATP luminescence, 48-72 h; max response: stronger effect = lower value
# Method in brief: as §1
# [4] = tested on: KB-3-1; assay: as above; settings: Five cell lines viability, CellTiter-Glo ATP luminescence, 48-72 h; max response: stronger effect = lower value
# Method in brief: as §1
# [5] = tested on: NIH3T3; assay: as above; settings: Five cell lines viability, CellTiter-Glo ATP luminescence, 48-72 h; max response: stronger effect = lower value
# Method in brief: as §1
# [6] = tested on: CRL-7250; assay: qHTS assay to identify novel small-molecules to repurpose for Merkel cell carcinoma treatment (AID 1296009); settings: MCC and control cell lines, CellTiter-Glo viability, 72 h; series mostly up to 44.8 µM
# Method in brief: (§2)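 Viability readout: ATP luminescence (CellTiter-Glo) after 72 hr drug exposure at 37 degree celsius. Dose-response format was 8 points for NPC and 11 points for MIPE; data normalized to in-plate controls.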
# [7] = tested on: HEK293T; assay: as above; settings: MCC and control cell lines, CellTiter-Glo viability, 72 h; at 44.8 µM (top of the series)
# Method in brief: as §2
# [8] = tested on: MCC-13; assay: as above; settings: MCC and control cell lines, CellTiter-Glo viability, 72 h; series mostly up to 46 µM
# Method in brief: as §2
# [9] = tested on: MKL-1; assay: as above; settings: MCC and control cell lines, CellTiter-Glo viability, 72 h; series mostly up to 46 µM
# Method in brief: as §2
# [10] = tested on: MKL-2; assay: as above; settings: MCC and control cell lines, CellTiter-Glo viability, 72 h; series mostly up to 46 µM
# Method in brief: as §2
# [11] = tested on: PC15; assay: qHTS profiling for inhibitors of Plasmodium falciparum proliferation (AID 504749); settings: P. falciparum in erythrocytes, SYBR Green DNA, 72 h; series mostly up to 28.7 µM
# Method in brief: (§3)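 Quantitative HTS: compounds pinned into medium, infected erythrocytes added (0.3% parasitemia, 2.5% hematocrit), 72 h culture at 37 C under 5% CO2. Saponin/Triton lysis with SYBR Green I, overnight RT, then fluorescence read.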
# [12] = tested on: PC26; assay: as above; settings: P. falciparum in erythrocytes, SYBR Green DNA, 72 h; series mostly up to 28.7 µM
# Method in brief: as §3
# [13] = tested on: PC49; assay: as above; settings: P. falciparum in erythrocytes, SYBR Green DNA, 72 h; series mostly up to 28.7 µM
# Method in brief: as §3
# [14] = tested on: SC27B; assay: as above; settings: P. falciparum in erythrocytes, SYBR Green DNA, 72 h; series mostly up to 28.7 µM
# Method in brief: as §3
# [15] = tested on: TAB109; assay: as above; settings: P. falciparum in erythrocytes, SYBR Green DNA, 72 h; series mostly up to 28.7 µM
# Method in brief: as §3
# [16] = tested on: TAB113; assay: as above; settings: P. falciparum in erythrocytes, SYBR Green DNA, 72 h; series mostly up to 28.7 µM
# Method in brief: as §3
# [17] = tested on: TAB165; assay: as above; settings: P. falciparum in erythrocytes, SYBR Green DNA, 72 h; series mostly up to 28.7 µM
# Method in brief: as §3
# [18] = tested on: W2; assay: as above; settings: P. falciparum in erythrocytes, SYBR Green DNA, 72 h; series mostly up to 28.7 µM
# Method in brief: as §3
# [19] = tested on: MCC-26; assay: qHTS assay to identify novel small-molecules to repurpose for Merkel cell carcinoma treatment (AID 1296009); settings: MCC and control cell lines, CellTiter-Glo viability, 72 h; series mostly up to 46 µM
# Method in brief: as §2
# [20] = tested on: HACAT; assay: as above; settings: MCC and control cell lines, CellTiter-Glo viability, 72 h; at 44.8 µM (top of the series) unless noted
# Method in brief: as §2
# Further: nearly all actives have a fitted effect of over 60% in size.
# Potency means the concentration at half of the fitted maximal effect.
smiles,measurement,setting,value
C#CCN(C)[C@H](C)Cc1ccccc1,max response,[1],-4.73%
same,outcome,[1],inactive
same,max response,[2],-7.43%
same,outcome,[2],inactive
same,max response,[3],-9.07% and 1.92%
same,max response,[4],4.15% and -12%
same,max response,[5],3.34%
same,outcome,[5],inactive
same,outcome,[6],inactive
same,outcome,[7],inactive
same,Potency,[8],inactive
same,Potency,[9],inactive
same,Potency,[10],inactive
NN=C(N)N,Potency,[11],inactive
same,Potency,[12],inactive
same,Potency,[13],inactive
same,Potency,[14],inactive
same,Potency,[15],inactive
same,Potency,[16],inactive
same,Potency,[17],inactive
same,Potency,[18],inactive
same,outcome,[1],inactive
same,max response,[2],-4.43%
same,max response,[3],-1.38%
same,max response,[4],8.75%
same,max response,[5],-4.47%
same,outcome,[6],inactive
same,Potency,[8],inactive
same,Potency,[19],inactive
same,Potency,[9],inactive
same,Potency,[10],inactive
CN(C)CCc1ccc(O)cc1,Potency,[11],inactive
same,Potency,[12],inactive
same,Potency,[13],inactive
same,Potency,[14],inactive
same,Potency,[15],inactive
same,Potency,[16],inactive
same,Potency,[17],inactive
same,Potency,[18],inactive
same,max response,[1],-1.07% and -0.797%
same,max response,[2],4.35%
same,outcome,[2],inactive
same,max response,[3],3.93%
same,outcome,[3],inactive
same,max response,[4],-1.4% and 4.63%
same,max response,[5],-1.51% and -2.46%
same,outcome,[20],inactive
same,outcome,[7],inactive
same,Potency,[8],inactive
same,Potency,[19],inactive
same,Potency,[9],inactive
same,Potency,[10],inactive
CNCC(O)c1ccc(O)cc1 (stereo not drawn),max response,[1],-6.88%
same,max response,[2],-14.1% and 1.65%
same,outcome,[3],inactive
same,max response,[4],12.6%
same,outcome,[4],inactive
same,max response,[5],-18%
same,outcome,[5],inactive
same,outcome,[20],inactive
same,Potency,[8],inactive
same,Potency,[19],inactive
same,Potency,[9],inactive
same,Potency,[10],inactive
NCC1(CC(=O)O)CCCCC1,Potency,[11],inactive
same,Potency,[12],inactive
same,Potency,[13],inactive
same,Potency,[14],inactive
same,Potency,[15],inactive
same,Potency,[16],inactive
same,Potency,[17],inactive
same,Potency,[18],inactive
same,max response,[1],-5.5% and -5.6%
same,max response,[2],4.46%
same,outcome,[2],inactive
same,outcome,[3],inactive
same,max response,[4],-11.6% and 17.1%
same,max response,[5],-2.27% and -4.04%
same,outcome,[20],inactive
same,outcome,[7],inactive
same,Potency,[8],inactive
same,Potency,[9],inactive
same,Potency,[10],inactive
O=C(O)C(=O)c1cn(Cc2ccccc2)c2ccc(-c3ccc(OC(F)(F)F)cc3)cc12,max response,[1],-5.5%
same,outcome,[1],inactive
same,max response,[2],3.18%
same,outcome,[2],inactive
same,max response,[3],-0.483%
same,outcome,[3],inactive
same,outcome,[4],inactive
same,max response,[5],-16.9% and 4.93%
same,outcome,[6],inactive
same,outcome,[20],inactive
same,outcome,[7],inactive
same,Potency,[8],inactive
same,Potency,[9],inactive
same,Potency,[10],inactive
CC(C)CC(N(C)C)C1(c2ccc(Cl)cc2)CCC1 (stereo not drawn),Potency,[11],inactive
same,Potency,[12],inactive
same,Potency,[13],inactive
same,Potency,[14],inactive
same,Potency,[15],inactive
same,Potency,[16],inactive
same,Potency,[17],inactive
same,Potency,[18],inactive
same,max response,[1],1.51% and -18.8%
same,max response,[2],3.97% and -10.6%
same,max response,[3],-11.1%
same,outcome,[3],inactive
same,max response,[4],20.9% and 1.72%
same,max response,[5],-0.177%
same,outcome,[5],inactive
same,outcome,[20],inactive
same,Potency,[8],inactive
same,Potency,[9],inactive
same,Potency,[10],inactive
Oc1ccc(Cl)cc1Cc1ccccc1,Potency,[12],15.1 µM (active)
same,Potency,[14],10 µM (active)
same,Potency,[17],6.31 µM (active)
same,Potency,[18],4.78 µM (active)
same,max response,[1],-21.4%
same,Potency,[2],19.5 µM (active)
same,max response,[2],-23%
same,max response,[3],-19.2%
same,max response,[4],-1.59% and -11.5%
same,max response,[5],-10.2%
same,Potency,[8],inactive
same,Potency,[19],inactive
same,Potency,[9],inactive
same,Potency,[10],21.9 µM (active)
COc1ccc(Cc2nccc3cc(OC)c(OC)cc23)cc1OC,Potency,[1],5.31 µM (active)
same,max response,[1],2.23%
same,Potency,[2],8.41 µM (active)
same,max response,[3],-4.38% and -16.7%
same,max response,[4],-20.5% and -0.283%
same,max response,[5],-6.53%
same,Potency,[8],inactive
same,Potency,[9],inactive
same,Potency,[10],inactive
CCCN1CCC[C@@H]2Cc3nc(N)ncc3C[C@H]21,outcome,[1],inactive
same,max response,[2],-17.9%
same,outcome,[3],inactive
same,max response,[4],14.3%
same,max response,[5],-7.61%
same,outcome,[6],inactive
same,outcome,[20],inactive
same,Potency,[8],inactive
same,Potency,[10],inactive
NP(N)(=O)NC(=O)c1ccc(F)cc1,Potency,[11],inactive
same,Potency,[12],inactive
same,Potency,[13],inactive
same,Potency,[14],inactive
same,Potency,[15],inactive
same,Potency,[16],inactive
same,Potency,[17],inactive
same,Potency,[18],inactive
same,outcome,[1],inactive
same,outcome,[2],inactive
same,outcome,[3],inactive
same,max response,[4],-13.3%
same,max response,[5],4.85%
same,outcome,[6],inactive
same,outcome,[20],inactive
same,outcome,[7],inactive
same,Potency,[8],inactive
same,Potency,[9],inactive
same,Potency,[10],inactive
CCCC(C)(COC(N)=O)COC(=O)NC(C)C (stereo not drawn),Potency,[11],inactive
same,Potency,[12],inactive
same,Potency,[13],inactive
same,Potency,[14],inactive
same,Potency,[15],inactive
same,Potency,[16],inactive
same,Potency,[17],inactive
same,Potency,[18],inactive
same,outcome,[1],inactive
same,max response,[2],0.0303%
same,outcome,[2],inactive
same,max response,[3],-8.86% and 1.84%
same,max response,[4],-16.5%
same,outcome,[4],inactive
same,max response,[5],-10.4%
same,outcome,[5],inactive
same,outcome,[6],inactive
same,outcome,[7],inactive
same,Potency,[8],inactive
same,Potency,[9],inactive
same,Potency,[10],inactive
